# From article PMC11062922 (Nature Chemical Biology, 2023)
# Like-named read-outs stand apart in the source and are kept apart here.
# Key:
# Parameters in all cases: species or system human, MV4-11 + K-562 + COLO205 + SK-N-BE2 + OVCAR-8
# COX5A = settings: read-out: apparent Kd, compound concentrations: 100 nM and 1000 nM (sheet 'Samples'), n = 1
# DCTPP1 = settings: read-out: apparent Kd; compound concentrations: 100 nM and 1000 nM (sheet 'Samples'), CATDS: 4.6014352292288702E-2; n = 1
# DJA1 = tested on: T1, DJA1; settings: read-out: apparent Kd; compound concentrations: 100 nM and 1000 nM (sheet 'Samples'), CATDS: 4.4193252056285201E-2; n = 1
# T1 construct: gene DNAJA1
# GSK3A = settings: read-out: apparent Kd, compound concentrations: 100 nM and 1000 nM (sheet 'Samples'), n = 1
# GSK3B = settings: read-out: apparent Kd, compound concentrations: 100 nM and 1000 nM (sheet 'Samples'), n = 1
# ICK = settings: read-out: apparent Kd; compound concentrations: 100 nM and 1000 nM (sheet 'Samples'), CATDS: 5.6669342720563003E-2; n = 1
# IRAK4 = settings: read-out: apparent Kd; compound concentrations: 100 nM and 1000 nM (sheet 'Samples'), CATDS: 4.1120656288718103E-2; n = 1
# NQO2 = settings: read-out: apparent Kd; compound concentrations: 100 nM and 1000 nM (sheet 'Samples'), CATDS: 4.4133222473916003E-2; n = 1
# PDXK = settings: read-out: apparent Kd, compound concentrations: 100 nM and 1000 nM (sheet 'Samples'), n = 1
# PKM = settings: read-out: apparent Kd; compound concentrations: 100 nM and 1000 nM (sheet 'Samples'), CATDS: 4.24178727539107E-2; n = 1
# PRKCA = settings: read-out: apparent Kd; compound concentrations: 100 nM and 1000 nM (sheet 'Samples'), CATDS: 0.16671093509257301; n = 1
# PRKCB = settings: read-out: apparent Kd; compound concentrations: 100 nM and 1000 nM (sheet 'Samples'), CATDS: 0.103401892254312; n = 1
# PRKCD = settings: read-out: apparent Kd, compound concentrations: 100 nM and 1000 nM (sheet 'Samples'), n = 1
# PRKCQ = settings: read-out: apparent Kd, compound concentrations: 100 nM and 1000 nM (sheet 'Samples'), n = 1
# RPS6KA3 = settings: read-out: apparent Kd; compound concentrations: 100 nM and 1000 nM (sheet 'Samples'), CATDS: 4.20026996356445E-2; n = 1
# RPS6KA6 = settings: read-out: apparent Kd; compound concentrations: 100 nM and 1000 nM (sheet 'Samples'), CATDS: 0.184421750918566; n = 1
# RPS6KB1 = settings: read-out: apparent Kd; compound concentrations: 100 nM and 1000 nM (sheet 'Samples'), CATDS: 4.3958496024185799E-2; n = 1
# CSNK1D = settings: read-out: apparent Kd; compound concentrations: 100 nM and 1000 nM (sheet 'Samples'), CATDS: 0.19836678982407999; n = 1
# CSNK1E = settings: read-out: apparent Kd; compound concentrations: 100 nM and 1000 nM (sheet 'Samples'), CATDS: 0.16080040098047499; n = 1
# MAPK10 = settings: read-out: apparent Kd; compound concentrations: 100 nM and 1000 nM (sheet 'Samples'), CATDS: 0.188105641093985; n = 1
# MAPK14 = settings: read-out: apparent Kd; compound concentrations: 100 nM and 1000 nM (sheet 'Samples'), CATDS: 0.26893269490410898; n = 1
# MAPK9 = settings: read-out: apparent Kd; compound concentrations: 100 nM and 1000 nM (sheet 'Samples'), CATDS: 0.212522711291111; n = 1
# DDR1 = settings: read-out: apparent Kd; compound concentrations: 100 nM and 1000 nM (sheet 'Samples'), CATDS: 0.25244983438360302; n = 1
# DDR2 = settings: read-out: apparent Kd; compound concentrations: 100 nM and 1000 nM (sheet 'Samples'), CATDS: 0.115124869581512; n = 1
# FLT3 = settings: read-out: apparent Kd; compound concentrations: 100 nM and 1000 nM (sheet 'Samples'), CATDS: 0.12065000979252; n = 1
# NNT = settings: read-out: apparent Kd; compound concentrations: 100 nM and 1000 nM (sheet 'Samples'), CATDS: 0.115819369976432; n = 1
# RET = settings: read-out: apparent Kd; compound concentrations: 100 nM and 1000 nM (sheet 'Samples'), CATDS: 0.12937404694589899; n = 1
# ZAK = settings: read-out: apparent Kd; compound concentrations: 100 nM and 1000 nM (sheet 'Samples'), CATDS: 8.61130704510496E-2; n = 1
# CLK1 = settings: read-out: apparent Kd; compound concentrations: 100 nM and 1000 nM (sheet 'Samples'), CATDS: 8.2490921109223694E-2; n = 1
# CLK4 = settings: read-out: apparent Kd; compound concentrations: 100 nM and 1000 nM (sheet 'Samples'), CATDS: 9.1933960168397902E-2; n = 1
# FER = settings: read-out: apparent Kd; compound concentrations: 100 nM and 1000 nM (sheet 'Samples'), CATDS: 0.191525182518377; n = 1
# FES = settings: read-out: apparent Kd; compound concentrations: 100 nM and 1000 nM (sheet 'Samples'), CATDS: 0.141762780842772; n = 1
# IGF1R = settings: read-out: apparent Kd; compound concentrations: 100 nM and 1000 nM (sheet 'Samples'), CATDS: 0.28711469302714299; n = 1
# INSR = settings: read-out: apparent Kd; compound concentrations: 100 nM and 1000 nM (sheet 'Samples'), CATDS: 0.56670438264140999; n = 1
# PLK1 = settings: read-out: apparent Kd; compound concentrations: 100 nM and 1000 nM (sheet 'Samples'), CATDS: 8.4906950641747497E-2; n = 1
# PTK2 = settings: read-out: apparent Kd; compound concentrations: 100 nM and 1000 nM (sheet 'Samples'), CATDS: 8.5472412677607995E-2; n = 1
# GTPBP4 = settings: read-out: apparent Kd; compound concentrations: 100 nM and 1000 nM (sheet 'Samples'), CATDS: 4.05365212601312E-2; n = 1
# LATS1 = settings: read-out: apparent Kd; compound concentrations: 100 nM and 1000 nM (sheet 'Samples'), CATDS: 6.4509671540351102E-2; n = 1
# PAK4 = settings: read-out: apparent Kd; compound concentrations: 100 nM and 1000 nM (sheet 'Samples'), CATDS: 5.9667413912450298E-2; n = 1
# PAK6 = settings: read-out: apparent Kd; compound concentrations: 100 nM and 1000 nM (sheet 'Samples'), CATDS: 9.5972545463879802E-2; n = 1
# PKN1 = settings: read-out: apparent Kd; compound concentrations: 100 nM and 1000 nM (sheet 'Samples'), CATDS: 5.7657473805166601E-2; n = 1
# PKN2 = settings: read-out: apparent Kd; compound concentrations: 100 nM and 1000 nM (sheet 'Samples'), CATDS: 4.3276435854429397E-2; n = 1
# PRKACA = settings: read-out: apparent Kd; compound concentrations: 100 nM and 1000 nM (sheet 'Samples'), CATDS: 0.169432353175829; n = 1
# PRKACB = settings: read-out: apparent Kd; compound concentrations: 100 nM and 1000 nM (sheet 'Samples'), CATDS: 0.14426679409785001; n = 1
# PRKG1 = settings: read-out: apparent Kd; compound concentrations: 100 nM and 1000 nM (sheet 'Samples'), CATDS: 5.6874913121809097E-2; n = 1
# PRKX = settings: read-out: apparent Kd; compound concentrations: 100 nM and 1000 nM (sheet 'Samples'), CATDS: 0.106921293671462; n = 1
# ROCK2 = settings: read-out: apparent Kd; compound concentrations: 100 nM and 1000 nM (sheet 'Samples'), CATDS: 4.7086778656787398E-2; n = 1
compound,measurement,setting,value
CNCCCn1cc(C2=C(c3cn(C)c4ccccc34)C(=O)NC2=O)c2ccccc21.Cl [RO0318044-001],potency estimated from few doses,COX5A; CATDS: 4.9189359622159999E-2,925 nM
same,potency estimated from few doses,DCTPP1,1150 nM
same,potency estimated from few doses,DJA1,1330 nM
same,potency estimated from few doses,GSK3A; CATDS: 0.122036106459496,114 nM
same,potency estimated from few doses,GSK3B; CATDS: 7.9816759037496299E-2,263 nM
same,potency estimated from few doses,ICK,610 nM
same,potency estimated from few doses,IRAK4,1750 nM
same,potency estimated from few doses,NQO2,1330 nM
same,potency estimated from few doses,PDXK; CATDS: 4.47093082107951E-2,1270 nM
same,potency estimated from few doses,PKM,1550 nM
same,potency estimated from few doses,PRKCA,67.8 nM
same,potency estimated from few doses,PRKCB,154 nM
same,potency estimated from few doses,PRKCD; CATDS: 0.14677324190073199,83 nM
same,potency estimated from few doses,PRKCQ; CATDS: 5.3878720766830299E-2,703 nM
same,potency estimated from few doses,RPS6KA3,1610 nM
same,potency estimated from few doses,RPS6KA6,58.2 nM
same,potency estimated from few doses,RPS6KB1,1350 nM
Fc1ccc(-c2ncn(CCCN3CCOCC3)c2-c2ccncc2)cc1 [SB-210313],potency estimated from few doses,CSNK1D,1230 nM
same,potency estimated from few doses,CSNK1E,2020 nM
same,potency estimated from few doses,MAPK10,1380 nM
same,potency estimated from few doses,MAPK14,706 nM
same,potency estimated from few doses,MAPK9,1070 nM
COC(=O)Nc1nc2cc(Oc3ccc(NC(=O)Nc4cccc(Br)c4)cc3)ccc2[nH]1.Cl [GW694234A],potency estimated from few doses,COX5A; CATDS: 0.15625736744525701,463 nM
same,potency estimated from few doses,DDR1,217 nM
same,potency estimated from few doses,DDR2,865 nM
same,potency estimated from few doses,FLT3,777 nM
same,potency estimated from few doses,NNT,853 nM
same,potency estimated from few doses,PDXK; CATDS: 0.115099137531036,865 nM
same,potency estimated from few doses,RET,668 nM
same,potency estimated from few doses,ZAK,2040 nM
COc1cc2c(cc1Nc1nc(Nc3ccsc3C(N)=O)c3cc[nH]c3n1)N(C(=O)CN(C)C)CCC2 [GSK2110236A],potency estimated from few doses,CLK1,1090 nM
same,potency estimated from few doses,CLK4,641 nM
same,potency estimated from few doses,FER,44.5 nM
same,potency estimated from few doses,FES,115 nM
same,potency estimated from few doses,IGF1R,16.3 nM
same,potency estimated from few doses,INSR,4.73 nM
same,potency estimated from few doses,PLK1,940 nM
same,potency estimated from few doses,PTK2,909 nM
CCn1c(-c2nonc2N)nc2c(C#CC(C)(C)O)nc(OC[C@H](N)c3ccccc3)cc21 [GSK943949A],potency estimated from few doses,COX5A; CATDS: 4.1546789230528999E-2,1670 nM
same,potency estimated from few doses,GSK3A; CATDS: 6.2645628894546598E-2,424 nM
same,potency estimated from few doses,GSK3B; CATDS: 5.5933303342936301E-2,576 nM
same,potency estimated from few doses,GTPBP4,1880 nM
same,potency estimated from few doses,LATS1,394 nM
same,potency estimated from few doses,PAK4,482 nM
same,potency estimated from few doses,PAK6,167 nM
same,potency estimated from few doses,PKN1,529 nM
same,potency estimated from few doses,PKN2,1390 nM
same,potency estimated from few doses,PRKACA,64.8 nM
same,potency estimated from few doses,PRKACB,82.7 nM
same,potency estimated from few doses,PRKCD; CATDS: 4.3301317069520798E-2,1390 nM
same,potency estimated from few doses,PRKCQ; CATDS: 0.16159232019623801,69.5 nM
same,potency estimated from few doses,PRKG1,549 nM
same,potency estimated from few doses,PRKX,137 nM
same,potency estimated from few doses,ROCK2,999 nM
